From PubChem BioAssay
A3A deaminase: inhibitors of human APOBEC3A DNA deaminase | recombinant A3A, FAM/TAMRA ssDNA deamination fluorescence | inhibition, % at 20 µM | hit rate 0.41% among 330,000 | AID 493011;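 active means at least 40% inhibition at 20 µM here, with at most 30% in a related deaminase screen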
Target sequence (P31941 whole entry, looked up): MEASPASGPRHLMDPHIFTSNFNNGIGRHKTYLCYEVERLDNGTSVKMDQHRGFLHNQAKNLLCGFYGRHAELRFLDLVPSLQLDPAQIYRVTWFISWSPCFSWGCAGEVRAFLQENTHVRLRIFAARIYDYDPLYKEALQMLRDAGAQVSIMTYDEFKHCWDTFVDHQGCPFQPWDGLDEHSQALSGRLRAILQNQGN
GC-B act: GC-B (human) receptor activation; P20594; HEK293-GC-B cells, CNP EC30, cGMP TR-FRET; 0% at EC30 CNP, 100% saturating CNP; activation, % at 10 µM; hit rate 0.11% among 370,000; AID 1920062;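 active means activation at 10 µM reaching about 35% in either raw or pattern-adjusted values, limit read from the data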
Neddylation inh: blocks human cullin neddylation; TR-FRET cullin neddylation, biochemical; hit rate 0.58% among 360,000; P61081+Q13564; inhibition, % at 25 µM; AID 651699; in the data active means inhibition above about 36%
APOBEC3G inh: APOBEC3G (human) deaminase inhibition; Q9HC16; recombinant A3G, ssDNA deamination FAM/TAMRA fluorescence; inhibition, % at 20 µM; hit rate 0.28% among 330,000;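 active means inhibition of at least 40% at 20 µM, with no more than 30% in the related APOBEC3A deaminase screen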
Target sequence (Q9HC16 whole entry, looked up): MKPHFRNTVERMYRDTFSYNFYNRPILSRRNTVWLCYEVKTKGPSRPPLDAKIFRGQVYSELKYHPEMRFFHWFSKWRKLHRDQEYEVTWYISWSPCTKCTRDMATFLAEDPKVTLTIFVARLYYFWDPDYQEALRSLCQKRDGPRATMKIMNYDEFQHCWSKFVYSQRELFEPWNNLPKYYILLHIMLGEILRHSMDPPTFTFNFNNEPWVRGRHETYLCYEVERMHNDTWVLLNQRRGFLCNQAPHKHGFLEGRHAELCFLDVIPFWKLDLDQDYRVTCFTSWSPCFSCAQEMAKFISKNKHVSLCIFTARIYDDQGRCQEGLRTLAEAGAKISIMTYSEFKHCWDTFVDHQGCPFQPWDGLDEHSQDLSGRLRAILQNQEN
NPR1 activator: GC-A (human) enzyme activation | P16066 | HEK293 GC-A cells, cGMP TR-FRET, EC30 ANP; 0% at EC30 ANP, 100% saturating ANP | activation, % at 10 µM | hit rate 0.14% among 370,000; in the data active means activation above about 40%
PfGluPho inh: PfG6PD (Plasmodium falciparum) enzyme inhibition | PfGluPho enzyme, NADPH resazurin-diaphorase fluorescence | inhibition, % at 20 µM | hit rate 0.78% among 350,000;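 active means inhibition reaching at least a set limit at 20 µM in the primary screen, cut at about 59% in these data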
Neddyl conf: cullin neddylation inhibition, confirmation | calls only at 25 µM | TR-FRET cullin neddylation biochemical assay | hit rate 13% among 1,800 | shares compounds with Neddylation inh; in the data active means inhibition above about 40%;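 further: neddylation substrate is the cullin 1 ring ligase complex with SKP2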
A number is an active result; n = inactive; x = not tested or not shown; + = active, no number. This is a sample that favours compounds with a hit; in the whole collection about 2% have one here.

SMILES	A3A deaminase	GC-B act	Neddylation inh	APOBEC3G inh	NPR1 activator	PfGluPho inh	Neddyl conf
Cc1ccc(S(=O)(=O)Nc2ccc(-c3cn4ccc(C)cc4n3)cc2)cc1	n	n	40.7	n	n	n	n
CC(C)(C)c1nnc(NC(=O)c2ccc3c(c2)OCO3)s1	n	n	n	n	n	104.8	x
CC1=CC(C)(C)N(C(=O)c2ccccc2)c2ccccc21	n	n	n	n	n	n	x
COC(=O)[C@]12C[C@H](CC(=O)NCC34CC5CC(CC(C5)C3)C4)C(=O)N(Cc3ccco3)C1=C[C@H](C1CCCC1)O[C@@H]2C	x	n	x	x	n	x	x
CCOC(=O)c1ccccc1N=Cc1c(O)c2ccccc2oc1=O	n	n	39.7	n	n	n	n
COc1ccc(C2NC(=O)c3ccccc3O2)c(OC)c1OC (stereo unspecified)	n	n	44.9	n	n	n	n
O=C1NC(c2cccs2)Nc2sc3c(c21)CCCC3 (stereo unspecified)	n	n	43.6	n	n	n	n
CCCC[n+]1ccn(-c2nc3ccccc3nc2[N-]S(=O)(=O)c2cccs2)c1	n	n	42.6	n	n	n	n
Cc1ccc(NS(=O)(=O)c2cccs2)nc1	n	n	40.6	n	n	n	n
O=S1(=O)c2ccc(N3CCN(Cc4ccccc4F)CC3)cc2Oc2ccccc2CN1Cc1cn(Cc2ccc(C(F)(F)F)cc2)nn1	x	n	x	x	n	x	x
COc1ccc(N2C(=O)CC(Sc3nc(C)c4c(n3)CCCC4)C2=O)cc1 (stereo unspecified)	n	n	n	n	n	n	x
Cc1c[nH]c2cccc(-c3cc4ccccc4o3)c12	x	n	x	x	n	x	x
Cc1cc(-c2ccccc2)nc2oc(C(=O)NN)c(N)c12	n	n	43	n	n	n	+
COc1ccc(C(=O)CSc2nnc(-c3n[nH]c4c3CCC4)n2N)cc1OC	x	44	x	x	n	x	x
CCOC(=O)c1cc2c(=O)n3ccccc3nc2n(CCOC)c1=NC(=O)c1ccncc1	n	n	63.4	n	n	n	+
CCSc1nnc(Nc2ccccc2)s1	n	n	n	n	n	n	x
CCCOc1ccc(C(=O)NC(=S)N2CCN(c3cc4c(cc3F)c(=O)c(C(=O)O)cn4CC)CC2)cc1	n	n	40	n	n	n	n
CCCS(=O)(=O)c1c(S(=O)(=O)CCC)c2ccc(C(N)=O)cn2c1C(=O)c1ccccc1	n	42	n	n	n	n	x
Cc1ccc(NC(=O)Cn2cc(C(=O)C3CC3)c3ccccc32)c(C)c1	n	n	n	n	n	n	x
Nc1nc2c(nc(Br)n2[C@@H]2O[C@@H]3COP(=O)(O)O[C@H]3[C@H]2O)c(=O)[nH]1	n	114.0	n	n	116.2	n	x
Nc1cccc2c(=O)[nH][nH]c(=O)c12	x	n	47.8	x	n	n	+
COC(=O)Cn1c(CCC(=O)O)ccc1-c1ccccc1	n	n	43.5	n	n	n	n
O=C(N[C@H]1C[C@@H]2O[C@H](CO)CC[C@@H]2O[C@@H]1CCc1ccc(-c2cccnc2)cc1)c1cccc(F)c1	x	n	x	x	n	x	x
Cc1ccc(Nc2nnc(SC3CCOC3=O)s2)cc1 (stereo unspecified)	n	n	n	n	n	n	x
CC(C)C(C#CC1CC1)NCc1ccc2c(c1)OCO2 (stereo unspecified)	x	n	x	x	n	x	x
SMILES	A3A deaminase	GC-B act	Neddylation inh	APOBEC3G inh	NPR1 activator	PfGluPho inh	Neddyl conf
O=S(=O)([N-]c1nc2ccccc2nc1-n1cc[n+](Cc2ccccc2)c1)c1ccccc1	n	n	37.1	n	n	n	+
CCOC(=O)N1C(=O)C[C@](Sc2ccc(OC)cc2)(C(=O)N2CCN(C(C)=O)CC2)[C@H]1c1ccc(OC)cc1	x	n	x	x	n	x	x
CCN(CC)CCC(=O)c1ccc(F)cc1	n	n	n	n	74.3	n	x
CCn1c(=O)n(CC(=O)N2CCOCC2)c(=O)c2ccccc21	x	n	x	x	n	x	x
CN(C)S(=O)(=O)c1cccc(-c2cn3cc(Cl)ccc3n2)c1	n	x	n	n	x	n	x
O[C@H](COc1cccc(Cl)c1)CN1CCC(C(O)(c2ccccc2)c2ccccc2)CC1	x	n	x	x	n	x	x
COC(=O)c1sc(N2C(=O)C(O)=C(C(=O)c3ccc(C)o3)C2c2ccc([N+](=O)[O-])cc2)nc1C (stereo unspecified)	n	n	n	n	n	n	x
CCOC(=O)c1[nH]c2ccc(Cl)cc2c1NC(=O)/C=C/c1ccc2c(c1)OCO2	n	n	42	n	n	n	n
CN(C)CCC(=O)c1ccc(F)cc1	n	n	n	n	71.9	n	x
COC(=O)C1=C(C)N(Cc2cccc(C(F)(F)F)c2)C(=NCc2cc(OC)c(OC)c(OC)c2)NC1c1cccc(C(F)(F)F)c1 (stereo unspecified)	x	n	x	x	n	x	x
CCCCC[n+]1ccn(-c2nc3ccccc3nc2[N-]S(=O)(=O)c2ccc(C)cc2)c1	n	n	43.0	n	n	n	n
COc1cccc(/C=C/C(=O)OCC(=O)Nc2ccc(Cl)c(S(=O)(=O)N(C)C)c2)c1OC	n	n	44.4	n	n	n	n
CCCC[C@H](CCCc1ccc(F)cc1)CCC(=O)N(c1ccccc1)c1ccccc1	x	n	x	x	n	x	x
CCC(=O)Nc1cc2c(C)cc(=O)oc2cc1C	n	n	50	n	n	n	x
COc1ccccc1/C=N/NC(=O)COCC(=O)N/N=C/c1ccccc1OC	n	n	n	n	n	n	x
COC(=O)C1=C(C)N(Cc2ccccc2)C(=NCc2cccc(C(F)(F)F)c2)N[C@H]1c1cccc(F)c1	n	n	n	n	n	n	x
COC(=O)C(C(C)C)N1CCc2c(C)nc3c(C#N)cnn3c21 (stereo unspecified)	n	n	46.7	n	n	n	+
CC(C)c1ccc(/C=C/C2=NNC(=O)CC2)cc1	n	n	n	n	n	n	x
Cc1cccc(NS(=O)(=O)c2cccs2)n1	n	n	39.9	n	n	n	n
COc1cc(C(=O)N2CCNCC2)cc(OC)c1OC	n	n	n	n	n	n	x
CCn1ccc2cc(OC)ccc2c1=S	n	n	n	n	n	n	x
CCSc1nnc(NC(=O)c2cccc(S(=O)(=O)N(C)c3ccc(C)cc3)c2)s1	n	n	44.4	n	n	n	n
COc1ccc(-c2ccc(-c3nnc(Cc4ccc(OC)c(OC)c4)o3)cc2)cc1	n	n	43.9	n	n	n	n
Cc1ccc(C)c(NC(=O)CN2C(=O)CCSc3ccccc32)c1	x	n	x	x	n	x	x
COc1ccc2oc(C(=O)OC(C)C(=O)NCc3ccccc3)c(C)c2c1 (stereo unspecified)	n	n	41.6	n	n	n	n
